This is part of a sample that, as a whole, favours compounds with a hit. Of some 83,000 tested, about 20% had one in any assay.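 Plates (96-well) were seeded with cells, treated with compound at one concentration, and incubated for 48 hours before percent growth was determined.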 Values without a mark were called inactive. The source made the active and inactive calls. Rule for the calls: active = growth percent below 10; inactive = the rest.

This assay relates to HL-60(TB) leukemia. The experiment in a line: NCI-60 one-dose screen, 48 h (100 = growth as untreated, 0 = no growth, -100 = all killed). The settings on record: 10 µM unless noted.
On to `COc1ccccc1NS(=O)(=O)c1cccc(C(=O)Nc2ccc(Br)cc2)c1`, for which the growth was 29.4%.
Turning to `CSc1cc(SC)ncn1`, the growth is 101%.
As to `C=C(C)[C@@H]1CC[C@]2(CO)CC[C@]3(C)[C@H](CC[C@@H]4[C@@](C)(CCCN)[C@H](C(=C)C)CC[C@]43C)[C@@H]12`, the growth was -54.7% (active).
In the case of `C=C(C)[C@@H]1CC[C@]2(C(=O)NC(COC(=O)C(Cl)Cl)(COC(=O)C(Cl)Cl)COC(=O)C(Cl)Cl)CC[C@]3(C)[C@H](CC[C@@H]4[C@@]5(C)CC[C@H](OC(C)=O)C(C)(C)[C@@H]5CC[C@]43C)[C@@H]12`, the growth is 16.7%.
In the case of `O=C(NC1CCC(Br)CC1)C1CCCC(S(=O)(=O)NC2CCCCC2)C1` (stereo not given), the growth was 4.46% [25 µM] (active).
Regarding `N#Cc1c(-c2cccc(Cl)c2)cc(-c2cccc(F)c2)[nH]c1=O`, the growth is -58.3% (active).
As to `N#Cc1cc(-c2cc3ccccc3o2)oc1N`, the growth was -49.3% (active).
Consider `Cc1ccc(-c2nc3nc(-c4ccccc4)nc(N4CCCNCC4)c3o2)cc1`, for which the growth was -69.8% (active).
To `O=C(C=P(c1ccccc1)(c1ccccc1)c1ccccc1)CCl` belongs -39.8% (active).
With `COCCN(C(=O)Cc1cccs1)C(C(=O)NCc1ccc(OC)cc1)c1ccc(C(C)C)cc1` (stereo not given), the growth was 105%.
For `O=C1c2[nH]cc(CN[C@@H]3CCCN3)c2C(=O)c2c1c(O)c1ccccc1c2O`, the growth was -73% (active).
For `CCc1cnc2ccccc2c1/C=C/c1ccc(N(C)C)cc1`, the growth is 12.9%.
Regarding `COc1ccc(-c2nc(SCC(C)C)nc(Nc3ccc(C)cc3)c2C#N)cc1`, the growth is 92.3%.
Consider `COc1ccc2[nH]c(=O)c(/C=C/C(=O)c3ccc(Nc4nccc(-c5ccc6ccccc6c5)n4)cc3)cc2c1`, for which the growth was 97.6%.
In the case of `OC(c1cc2cc(Cl)ccc2c2cc(C(F)(F)F)ccc12)C1CCCCN1` (stereo not given), the growth was -61.1% (active).
With `N#CC(C#N)C(C#N)C#N`, the growth was 98.6%.
Regarding `CCOc1cc(/C=C/C(=O)CC(=O)/C=C/c2ccc(OC(=O)CNc3nc4ccc(OC)cc4s3)c(OCC)c2)ccc1OC(=O)CNc1nc2ccc(OC)cc2s1`, the growth was 21.5%.
For `O=C1NC(=O)c2c1c1c3ccccc3[nH]c1c1oc3cc(Br)ccc3c21` the value was 104%; for `O=c1oc2c(cc1-c1ccccc1)c(=O)[nH]c1ccccc12`, 98.1%; for `O=C1C(=O)/C(=C/c2ccccc2)CCCCCC/C1=C/c1ccccc1`, 46.6%.
On to `O=C(CN1CCCCCC1)Nc1nc2ccc(NCc3ccc(Cl)cc3)cc2s1`, for which the growth was 95.9%.
For `CCCCCCCCOC(=O)CC[C@@H](C)[C@H]1CC[C@H]2[C@@H]3[C@H](OC(=O)CCN)C[C@@H]4C[C@H](OC(=O)CCN)CC[C@]4(C)[C@H]3C[C@H](OC(=O)CCN)[C@]12C` the value was 43.7%.
For `O=C1/C(=C/c2ccc(F)cc2)Sc2c(Br)cccc21` the value was 103%; for `CCOc1ccccc1/C=N\N=C(N/N=C/c1ccccc1OCC)N/N=C/c1ccccc1OCC`, 11.9%.
For the compound `C=CC1=NC(C)(C)CC(C)O1` (stereo not given), the growth is 96.7%.
Consider `O=C1C=CC2(NN=C(c3ccccc3)N2c2cccc(Cl)c2)C(Cl)=C1` (stereo not given), for which the growth is 33%.
Regarding `CCOC(=O)c1c(-c2ccccc2)n2c(=O)cc(C)c3c(O)c(O)cc1c32`, the growth is 11.7%.
Regarding `CC(=NCc1ccccc1)c1ccc(O)cc1O`, the growth was 102%.
For `Nc1nc(N)c2cc(Sc3ccc4ccccc4c3)ccc2n1` the value was 31.4%.
With `Cn1ccnc1C(=O)/C=C/c1ccc(C(=O)Nc2ccc(F)cc2)cc1`, the growth is -6.9% (active).
Take `Cc1ccc(C2=C/C(=C/c3ccc(Br)cc3)C(=O)N2CCc2ccc(S(N)(=O)=O)cc2)cc1`: the growth is 96.7%.
In the case of `O=C1CC[C@@H]2CCCC[C@@H]2C1`, the growth is 110%.
Regarding `FC(F)(F)c1[nH]ncc1-c1nc2ccc3[nH]ncc3c2c2c1CCCC2`, the growth is -32.3% (active).
On to `CNC(=O)c1cccc(Cn2nc(C)c(NC(=O)c3ccc(COc4ccc(C(F)(F)F)cc4C)cc3)c2C)n1`, for which the growth was 36.7%.
With `COc1ccc(Nc2nc(NCc3ccccc3)c3ccccc3n2)cc1`, the growth was 89.5%.
On to `N#CC1=C(N)Oc2c(sc3c(F)cccc23)C1c1ccc(Cl)cc1` (stereo not given), for which the growth is -6.14% (active).
To `CCn1c(-c2nonc2N)nc2c(C#CC(C)(C)O)ncc(OC[C@H]3CCCNC3)c21` belongs 41%; to `CCOC(=O)N1CCc2c(sc3nc4nc[nH]n4c(=O)c23)C1`, 103%; to `CCOC(=O)c1ccc(N=Cc2sc(=O)[nH]c2O)cc1`, 101%.
As to `Fc1cc2c(cc1Cl)N(c1ncnc3ccc(-c4cnc5cnccn45)cc13)CC2`, the growth was -7.92% (active).
